The text below walks through data of PubChem BioAssay (Tox21).

Values joined by “and” are separate entries in the source; they are usually repeats but may differ in a detail not shown here. Equal values may be shown once. Records with an inconclusive call do not appear. Where a call stands in place of a potency, no number is given. Active and inactive are the calls of the source. Calls follow the shape of the dose curve; as a rule, active = well fitted cell-killing curve with a large enough effect in the repeat runs; inconclusive = weak or mixed curves, or effect the other way; inactive = flat fitted curve, though single readings scatter.
Potency is read from the fitted curve at half-maximal effect.

This assay is described as follows: qHTS RealTime-Glo MT Cell Viability Assay in HEK293 cells - 32 hour (AID 1224868). Also: nearly all actives have a fitted effect of over 50% in size. As to activity change, negative = cytotoxic: top concentration of the series differs between compounds. The following applies: RealTime-Glo luminescence; series mostly up to 76.8 µM. From the text:
National Center for Advancing Translational Sciences [NCATS]
NIH Chemical Genomics Center [NCGC]
U.S. Environmental Protection Agency [EPA]
National Institutes of Environmental Health Sciences [NIEHS]
National Toxicology Program [NTP]
U.S. Food and Drug Administration [FDA]
Measure of cell viability is critical in the cell-base assay. Analysis of cell viability is necessary for the characterization of cell responses to cytotoxic drugs and environmental stress. A RealTime-Glo MT Cell Viability Assay to monitor cell viability in real time of continues cell culture during 40 hours of compound treatment was used to screen Tox21 10K library compounds in Hek293 cells. The RealTime-Glo MT Cell Viability Assay is a nonlytic, homogeneous, bioluminescent method to measure cell viability in real time using a simple, plate-based method. The assay involves adding NanoLuc luciferase and a cell-permeant prosubstrate to cells in culture. Viable cells reduce the proprietary prosubstrate to generate a substrate for NanoLuc luciferase. This substrate diffuses from cells into the surrounding culture medium, where it is rapidly used by the NanoLuc Enzyme to produce a luminescent signal. The signal correlates with the number of viable cells, making the assay well suited for cytotoxicity studies.
Tox21 Assay Protocol Summary:
The mixture of Hek293 cell suspension and reagents were dispensed at 600cells/6 ul/well in 1536-well tissue culture treated black solid bottom plates using a Multidrop dispenser. After the assay plates were incubated at a 37 C/5% CO2 incubator for 5 hours, 23 nL of compounds dissolved in DMSO, positive and negative controls was transferred to the assay plate by a pintool work station. The plates were incubated at 37 C for 40 hours. The luminescence intensity were measured at 0h, 8h, 16h, 24h, 32h and 40h time points using ViewLux plate reader during compound treatment.
Background: Quantitative high-throughput screening tests each substance at several concentrations.
Consider `CCc1c(C(=O)O)c(=O)cnn1-c1ccc(Cl)cc1`, for which the Potency entry was “inactive”.

On to `CCc1cccc(CC)c1NC(=O)C(=O)O`, for which the Potency entry was “inactive”.

In the case of `CC(C)(c1cc(Br)c(OCCO)c(Br)c1)c1cc(Br)c(OCCO)c(Br)c1`, the Potency was 13.5 µM (active). On the same count and under the same terms, the value for `NC(=O)c1ccccc1N` was “inactive”; that for `CCOC(/C=C(\C)CCC=C(C)C)OCC` was “inactive”; that for `CCc1ccc(C)nc1` was “inactive”.

For the compound `O=C1OC(OC(=O)c2cccnc2Nc2cccc(C(F)(F)F)c2)c2ccccc21` (stereo not given), the Potency entry was “inactive”. The same measure, in the same setting: next, `O=C[C@H](O)[C@H](O)[C@H](O)CO`: “inactive”; `CCCCCCOc1ccc(O)cc1`: 0.0692 µM (active). Same read-out and setting: the value for `CN1CN(C)CN(C)C1` was “inactive”; that for `CCOC(=O)N1CCC(=C2c3ccc(Cl)cc3CCc3cccnc32)CC1` was 15.5 µM (active) and 16.9 µM (active). The same measure, in the same setting: next, `CCN(CC)CCOc1ccc(C(O)(Cc2ccc(Cl)cc2)c2ccc(C)cc2)cc1` (stereo not given): 16.9 µM (active); `C=CC(C)C#N` (stereo not given): “inactive”. For `Cc1cncc(C)c1`, the Potency result is “inactive”. For `CCN1CCN(c2cc(-c3ccc(F)cc3)c3c(n2)CCCCCC3)CC1`, the activity change, negative = cytotoxic was -11.6% [at 15.8 µM] (inactive). Turning to `CCCCCCCCCCCC(=O)N(CC)CC`, the Potency result is “inactive”. The same measure, in the same setting: the value for `CCOC(=O)CC(C)O` (stereo not given) was “inactive”.

In the case of `Cc1cccc(N(C)C)c1`, the Potency entry is “inactive”.

For `C[C@@]12C(=O)OC(=O)[C@]1(C)C1CCC2O1`, the Potency was 6.01 µM (active). For `CC(=O)C=O`, the Potency entry is “inactive”.

For `CCC1(c2cnc[nH]2)Cc2ccccc2C1`, the Potency entry is “inactive”. Same read-out and setting: the value for `CC(C)CCOCCC(C)C` was “inactive”. The same measure, in the same setting: the value for `Cc1c(-c2ccc(O)cc2)n(Cc2ccc(OCCN3CCCCCC3)cc2)c2ccc(O)cc12` was 3.01 µM (active); that for `CNCC[C@H](Oc1cccc2ccccc12)c1cccs1` was 23.9 µM (active); that for `COCC(=O)O[C@]1(CCN(C)CCCc2nc3ccccc3[nH]2)CCc2cc(F)ccc2[C@@H]1C(C)C` was 6.74 µM (active). With `CC1=C(/C=C/C(C)=C/C=C/C(C)=C\C=O)C(C)(C)CCC1`, the Potency is 46.4 µM (active). Still for that read-out and setting: next, `O=C(O)CC(=O)O`: “inactive”. On the same count and under the same terms, the value for `CC1=C(/C=C/C(C)=C/C=C/C(C)=C/C(=O)Nc2ccc(O)cc2)C(C)(C)CCC1` was 1 µM (active) and 425 nM (active); that for `CCC(C)(C)c1cc(O)c(C(C)(C)CC)cc1O` was 30.9 µM (active); that for `Cc1cc(=O)[nH]c(=O)[nH]1` was “inactive”. As to `CCCCNc1c(C(=O)OCC)c(C)nc2c1cnn2CC`, the Potency is 21.3 µM (active). Turning to `CCCC(O)C(O)CO` (stereo not given), the Potency result is “inactive”.

Take `CC(C)=C1CC[C@@H](C)CC1=O`: the Potency entry is “inactive”. Still for that read-out and setting: next, `CC(C)(C)C1=CC(=O)C=C(C(C)(C)C)C1=O`: “inactive”; `C/C=C/c1ccc(OC)c(OC)c1`: “inactive”; `COc1ccc(C#N)cc1`: “inactive”. On the same count and under the same terms, next, `OCCCc1cccnc1`: “inactive”; `CCCCCCCCCCCCCc1ccccc1`: “inactive”; `CCCCCCCCCC(=O)N(C)C`: “inactive”. On the same count and under the same terms, next, `C/C=C/CO`: “inactive”.
